Screening results deposited in PubChem by National Center for Advancing Translational Sciences (NCATS).
HepG2 tox = counter-screen for TGF-b inhibitors: cytotoxicity in HepG2 cells. AID 588856. Potency, µM (top dose mostly 46.1 µM), without a hit: top-dose activity change, negative = cytotoxicity, usual class: cytotoxic. 410,000 tested, 0.76% active. HepG2 CAGA-GFP viability, ATP luminescence, 18 h
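CellTiter-Glo luminescence gave cytotoxicity after 18 hours at 37 degrees C. The cells were HepG2 CAGA-GFP in 1% FBS DMEM, stimulated with 500 pg/mL TGF-beta after compound addition. %Activity was normalised to no-cell wells (complete cell-killing) and DMSO (no toxicity), and curves were fitted and classified.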
TGFb inhibitor = blocks TGF-b signaling. HepG2 CAGA-GFP TGF-b/SMAD3 reporter, GFP fluorescence, 18 h; TGF-beta stimulated, 500 pg/mL final. Potency, µM (doses to about 46.1 µM), inactives show top-dose activity, negative = inhibition, hits mostly inhibitors. 410,000 tested, 1.2% active. AID 588855; also: % is scaled to controls: 0 for no effect and ±100 for the full control effect; nearly all actives have a fitted effect of over 65% in size
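Using HEPG2 CAGA-GFP reporter cells at 1000 cells/well, we pinned test compounds, stimulated with recombinant TGF-beta (500 pg/mL final) and measured total well GFP after 18 h.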
HT1080NT lethal = kills 2HG-producing HT-1080-NT fibrosarcoma cells; HT-1080-NT fibrosarcoma viability, CellTiter-Glo ATP luminescence, 48 h; Potency, µM (top dose mostly 46.1 µM), without a hit: at the highest dose activity, negative = less viability, hits mostly cytotoxic; 360,000 tested, 1.6% active; AID 686970;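 also: NT is the 2HG producing partner of a matched IDH1 knockdown line; 0% = DMSO-treated cells and -100% = media-only wells without cells; nearly all actives have a fitted effect of over 55% in size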
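HT-1080-NT; 750 cells/well; 5% FBS RPMI; 48 h compound, 37 degrees C; CellTiter-Glo luminescence; curve fitting and curve-class assignment.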
TDP1 cell CPT = growth inhibition of DT40 Tdp1-/-;hTDP1 cells with camptothecin (screen for TDP1 inhibitors). AID 686979. chicken DT40 Tdp1-/-;hTDP1 cells + 20 nM CPT, ATP luminescence, 48 h. Potency, µM (titrated, usually from 46.2 µM), inactives show at the top dose activity change, negative = growth inhibition, hits mostly inhibitors. 420,000 tested, 12% active; also: % is scaled to controls: 0 for no effect and ±100 for the full control effect; nearly all actives have a fitted effect of over 55% in size
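Cell growth measured by CellTiter-Glo luminescence after a minimum 48 h, 37 C compound exposure with 20 nM CPT in Tdp1-knockout DT40 cells stably expressing hTDP1, seeded 400/well; qHTS titration format.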
TDP1 cell noCPT = qHTS for Inhibitors of human tyrosyl-DNA phosphodiesterase 1 (TDP1): qHTS in cells in absence of CPT | DT40 Tdp1-/- hTDP1 cells, no CPT, ATP luminescence, 48 h | Potency, µM (series often up to 46.2 µM), for inactives: at the highest dose activity change, negative = growth inhibition, usual class: inhibitors | 420,000 tested, 15% active; also: % is scaled to controls: 0 for no effect and ±100 for the full control effect; nearly all actives have a fitted effect of over 55% in size
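Compound effects on proliferation are scored in DT40 Tdp1-/-;hTDP1 cells in the absence of CPT. ATP levels (CellTiter-Glo luminescence) are recorded after a ≥48 hr, 37 °C incubation.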
HT1080 IDH1KD tx = HT-1080 IDH1 knockdown cell toxicity (counter line). HT-1080 IDH1 knockdown viability, ATP luminescence, 48 h. Potency, µM (top dose mostly 46.1 µM), for inactives: at the highest dose activity, negative = toxicity, usual class: cytotoxic. 360,000 tested, 2% active;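 also: 0% = DMSO wells and -100% = cell-free medium wells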
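HT-1080-IDH1KD cells (IDH1 knocked down), 750/well in RPMI with 5% FBS, treated with compound 48 h at 37 degrees C. Viability by CellTiter-Glo luminescence, normalised to DMSO and no-cell wells; concentration-response curves classed.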
* hit, by the source's call; ? = inconclusive; nt = no result shown; [ ] = dose if it differs, or a comment. Compounds with a hit are over-represented: about 17% of the library has one in this group of screens. Calls follow the shape of the dose curve; as a rule, active = well fitted curve in the direction sought with a large enough effect; inconclusive = small, poorly fitted or top-dose-only effect, or another doubt; inactive = no such curve, though single readings can be large; an effect the other way counts as inactive or inconclusive. Potency is read from the fitted curve at half-maximal effect.

SMILES	HepG2 tox	TGFb inhibitor	HT1080NT lethal	TDP1 cell CPT	TDP1 cell noCPT	HT1080 IDH1KD tx
Cn1cnnc1Sc1ccc(C(=O)NCCC23CC4CC(CC(C4)C2)C3)cc1[N+](=O)[O-]	-19%	?	?	10µM*	?	?
COc1ccc(S(=O)(=O)N(CC(=O)Nc2cc(Cl)ccc2C)Cc2ccccc2)cc1OC	-36%	?	nt	15µM*	?	nt
Cc1cc(NC(=O)c2cccs2)n(-c2nc3ccccc3[nH]2)n1	-40%	?	?	?	21µM*	?
Cc1ccc2nc(N(Cc3cccnc3)C(=O)C3COc4ccccc4O3)sc2c1 (stereo unspecified)	5%	-1%	nt	-5%	-12%	nt
CC(=O)c1cccc(NC(=O)c2cccc3ccccc23)c1	-3%	8%	2%	-1%	-4%	3%
CN1CC(=O)N(CC(=O)NCc2ccc3c(c2)OCO3)C1=O	-12%	3%	0%	-16%	-3%	2%
CC1(C)C(N(O)C(=O)Nc2ccc(Cl)cc2)N(c2ccc(Cl)cc2)C(=O)N1CC(=O)NN (stereo unspecified)	-4%	-17%	-35%	3%	-2%	?
COc1cccc(-c2cc(NC=O)c3ncc(-c4ccc(OC)c(OC)c4)n3c2)c1	-27%	?	2.9µM*	5.2µM*	4.1µM*	6.5µM*
CCSc1nc2c([nH]c3ccccc32)c(=O)n1-c1ccc(OC)cc1	-22%	4%	nt	-16%	-22%	nt
COc1ccc(C2/C=C\CN(Cc3ccccc3)C(C)C(=O)N2Cc2ccc(F)cc2)cc1 (stereo unspecified)	-4%	?	nt	nt	nt	nt
COc1cccc(CN2C(=O)C3(C(C#N)=C(N)OC4=C3C(=O)CCC4)c3ccccc32)c1 (stereo unspecified)	-14%	-4%	?	0.65µM*	0.92µM*	?
O=C(Cn1cc([N+](=O)[O-])nc1[N+](=O)[O-])N1CCN(c2ccccc2)CC1	-108%	?	-21%	16µM*	?	26µM*
Cc1ccc(O)c(-c2cc(C(=O)Nc3cccnc3)[nH]n2)c1	11%	-8%	0%	-24%	-27%	-17%
CC1(C)c2ccccc2-c2nc3ccccc3cc2C1O (stereo unspecified)	0%	0%	-15%	?	?	-24%
Cc1ccc(NS(=O)(=O)c2ccc(NC(=O)c3ccccc3C(=O)O)cc2)c(C)c1	-18%	6%	?	-1%	-1%	1%
O=C(N/C(=C/c1cn(-c2ccccc2)nc1-c1ccccc1)C(=O)N1CCOCC1)c1ccc(Cl)cc1Cl	-12%	-11%	11%	?	?	4%
CCn1c(SCC(=O)c2[nH]c(C)c(C(C)=O)c2C)nnc1-c1ccccc1	3%	?	-1%	23µM*	26µM*	16µM*
CC(C)(C)c1ccc(C(=O)N/N=C/c2cccc(Cl)c2)cc1	-14%	?	?	?	16µM*	?
O=S1(=O)NC(=NCc2ccco2)c2ccccc21	-15%	3%	2%	-12%	-13%	2%
Cn1c(N)c(C(=O)COC(=O)/C=C/c2ccc(Cl)cc2Cl)c(=O)n(C)c1=O	-7%	-1%	2%	?	16µM*	-1%
CC(=O)Nc1ccccc1OCC(=O)N(Cc1ccccc1)C(C)C	-45%	?	-3%	16µM*	13µM*	-15%
CCC(C)NC(=O)Cn1ccc2cc(S(=O)(=O)N3CCCCC3)ccc21 (stereo unspecified)	-6%	-8%	nt	?	-13%	nt
COc1ccc(-c2oc(=O)c3cc(OC)c(OC)cc3c2-c2cc(F)cc(OC)c2)cc1	-12%	15%	-6%	?	18µM*	5%
COC(=O)C[C@@H]1CC[C@@H](NC(=O)Nc2cc(F)ccc2F)[C@@H](CO)O1	nt	nt	14%	-17%	-5%	10%
COc1cccc(-c2cn3c(n2)sc2cc(C(=O)NCCc4ccc(OC)c(OC)c4)ccc23)c1	-47%	-32%	nt	4.6µM*	2.3µM*	nt
SMILES	HepG2 tox	TGFb inhibitor	HT1080NT lethal	TDP1 cell CPT	TDP1 cell noCPT	HT1080 IDH1KD tx
CCCCNC(=O)c1nc(C2CCN(S(=O)(=O)c3ccc(S(C)(=O)=O)cc3)CC2)oc1-c1ccccc1	nt	nt	-2%	5.8µM*	13µM*	2%
Oc1ccc(N2CCN(c3ccnc4cc(Cl)ccc34)CC2)cc1	-3%	0%	-24%	?	23µM*	-22%
Cc1ccc(Cl)cc1-n1ncc2c(Nc3ccc4c(c3)OCCO4)ncnc21	-3%	0%	nt	26µM*	?	nt
COc1ccc(-c2cnc3c(NC=O)cc(-c4cccc(NS(C)(=O)=O)c4)cn23)cc1OC	-1%	?	2.3µM*	4.6µM*	3.7µM*	4.6µM*
CCn1c2ccccc2c2cc(CN3CCN(S(C)(=O)=O)CC3)ccc21	5%	-19%	-5%	15µM*	16µM*	-21%
CN(C)c1nc(N)nc(CSc2nnnn2-c2ccc(F)cc2)n1	1%	-22%	0%	-35%	-24%	?
Cc1cccc(C)c1OCCCCN1CCCCC1	5%	2%	-1%	-6%	-18%	1%
Cc1ccc(S(=O)(=O)C(CNC(=O)c2ccccc2F)c2cccs2)cc1 (stereo unspecified)	-2%	-13%	nt	?	15µM*	nt
COCCOC(=O)C(C#N)c1nc2ccccc2nc1N1CCN(Cc2ccccc2)CC1 (stereo unspecified)	-19%	?	-2%	23µM*	16µM*	-1%
O=C(C1CCCN(Cc2ccccc2F)C1)N1CCCCC1 (stereo unspecified)	-17%	13%	18%	1%	-8%	22%
Cc1sc2nc(C3CC3)nc(SCC(=O)N3c4ccccc4CC3C)c2c1C (stereo unspecified)	-21%	11%	?	16µM*	21µM*	?
CC(C)CC(=O)Nc1ccc2nc(SCC(=O)N3CCc4ccccc43)sc2c1	-32%	-26%	nt	5.2µM*	2.9µM*	nt
COc1cc(C(=O)N2CCN(c3cccc(C(F)(F)F)c3)CC2)ccc1OCC(=O)N1CCOCC1	-6%	-19%	-2%	23µM*	21µM*	-9%
Cc1ccc(N2CC(NC(=O)CCc3ccccc3)CC2=O)cc1C (stereo unspecified)	-10%	-7%	nt	-5%	-21%	nt
Cc1ccc(C)c(Cc2c(C)nc3c(C(=O)N4CCOCC4)cnn3c2C)c1	-6%	0%	9%	16µM*	22µM*	-5%
